Screening data as filed in PubChem.
The list is not random: actives were taken first. Their share in the collection is about 6.2%.
ATXN2 expr inh = ATXN2 expression inhibition; HEK-293 ATXN2-luciferase reporter, luminescence, 24 h; Potency, µM (top dose mostly 57 µM), inactives show top-dose activity change, negative = inhibition, usual class: inhibitors; 360,000 compounds, 0.72% hits; AID 1745845; further: on the % scale 0 is the no-effect control and ±100 the full control effect; nearly all actives have a fitted effect of over 55% in size
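ATXN2-luciferase reporter cells (luciferase flanked by upstream and downstream ATXN2 gene portions) were treated 24 h at 37 °C with compounds at up to 57 uM. SteadyGlo luminescence gave expression; GF-AFC fluorescence gave viability.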
HT1080 IDH1KD tx = HT-1080 IDH1 knockdown cell toxicity (counter line); Potency, µM (doses to about 46.1 µM), for the others: at the highest dose activity, negative = toxicity, most hits filed as cytotoxic; HT-1080 IDH1 knockdown viability, ATP luminescence, 48 h; 360,000 compounds, 2% hits;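 further: 0% = DMSO wells and -100% = cell-free medium wells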
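Using the IDH1-knockdown HT-1080 line run in the same batch and compound series as the NT line, viability after 48 h at 37 °C was determined by CellTiter-Glo luminescence and expressed as % activity.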
S2 tox = viability counter-screen for ATXN expression inhibitors. S2 cells (HEK-293 line with an ATXN2-luciferase reporter) viability, CellTiter-Fluor protease fluorescence, 24 h. Potency, µM (top dose mostly 56.7 µM), hits mostly cytotoxic. 400,000 compounds, 0.49% hits. AID 651635; further: nearly all actives have a fitted effect of over 40% in size
HT1080-NT tox = kills 2HG-producing HT-1080-NT fibrosarcoma cells. 360,000 compounds, 1.6% hits. HT-1080-NT fibrosarcoma viability, CellTiter-Glo ATP luminescence, 48 h. Potency, µM (top dose mostly 46.1 µM), inactives show top-dose activity, negative = less viability, actives largely listed as cytotoxic;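 further: NT is the 2HG producing partner of a matched IDH1 knockdown line; 0% = DMSO-treated cells and -100% = media-only wells without cells; nearly all actives have a fitted effect of over 55% in size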
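HT-1080-NT fibrosarcoma cells (2HG-overproducing), 750 cells/well in RPMI with 5% FBS, dosed after 2 h and incubated 48 h at 37C. CellTiter-Glo luminescence normalized to DMSO and no-cell wells; concentration-response curves fitted and classed.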
KB-V1 cytotox = kills drug-selected multidrug resistant KB-V1 cells; 400,000 compounds, 3.4% hits; Potency, µM (series often up to 46.1 µM), actives largely listed as cytotoxic; KB-V1 MDR cells viability, CellTiter-Glo, 72 h; AID 1347076; further: on the % scale 0 is the no-effect control and ±100 the full control effect; nearly all actives have a fitted effect of over 60% in size
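Drug-selected KB-V1 cells, grown in DMEM lacking phenol red with 10% FBS, receive compound titrations; after three days at 37 degrees C, surviving cell ATP is quantified by CellTiter-Glo luminescence and responses normalized and curve-fitted.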
KB-3-1 tox = kills parental KB-3-1 adenocarcinoma cells. KB-3-1 viability, CellTiter-Glo ATP luminescence, 72 h. Potency, µM (top dose mostly 46.1 µM), most hits filed as cytotoxic. 400,000 compounds, 1.4% hits. AID 1347075; further: on the % scale 0 is the no-effect control and ±100 the full control effect; nearly all actives have a fitted effect of over 60% in size
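Screening of KB-3-1 cells (DMEM, 10% FBS, phenol-red free) ran from lowest to highest compound concentration; after 72 h at 37 °C viability was read luminescently and curves fitted.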
* = called active by the depositor; i = inactive; ? = inconclusive; / = not tested or not shown; ! = not active in a repeat; [ ] = remark or other dose. The call rests on the fitted dose curve; in most records, active means well fitted curve in the direction sought with a large enough effect; inconclusive means small, poorly fitted or top-dose-only effect, or another doubt; inactive means no such curve, though single readings can be large; an effect the other way counts as inactive or inconclusive. Potency means the concentration at half of the fitted maximal effect.

SMILES | ATXN2 expr inh | HT1080 IDH1KD tx | S2 tox | HT1080-NT tox | KB-V1 cytotox | KB-3-1 tox
CSc1ccc(COC(=O)c2cc([N+](=O)[O-])ccc2N2CCOCC2)cc1 | -7.4% | 0.184µM* | i | ? | 0.411µM* | 0.146µM*
Cc1cccc(NC(=O)CN(C)S(=O)(=O)c2ccc(Cl)cc2)n1 | -12.7% | -16.2% | i | 1.1% | 16.4µM* | i
O=C(NNc1nc(-c2ccccc2)cs1)c1ccccc1 | -31.5% | -26.5% | i | -10.5% | 16.4µM* | ?
CCOc1ccc(-c2nc(N)ncc2Oc2cccc(OC)c2)c(O)c1 | -4.2% | ? | i | -25.0% | ? | ?
CC(=O)Nc1ccc(S(=O)(=O)Nc2cccc(-c3nc4cc(C)ccc4o3)c2)cc1 | / | 15.3% | i | -0.7% | ? | 18.4µM*
CC(=O)Nc1ccc(NC2=CC(=O)c3ccccc3C2=O)cc1 | 17.1% | ? | i | ? | i | i
Cc1ccc(NC(=O)C2(C)CCN2C(=O)Cc2ccc(C(C)C)cc2)cc1 (stereo not drawn) | -10.1% | ? | i | ? | ? | ?
CCOc1ccc(-n2cnc3sc4c(c3c2=O)CCCC4)cc1 | 43.5% | -1.8% | i | 3.6% | i | i
COc1ccc(-c2csc(N3C(=O)C4C5c6ccccc6C(c6ccccc65)C4C3=O)n2)cc1 (stereo not drawn) | 3.6% | ? | ? | 16.6% | 6.51µM* | i
Cc1ccc2c(c1)c1c3n2CCN(C(=O)c2ccc(C(F)(F)F)cc2)C3CCC1 (stereo not drawn) | -5.4% | / | i | / | ? | ?
O=C(NCc1ccncc1)C(=O)NCC(c1ccco1)N1CCN(c2ccc(F)cc2)CC1 (stereo not drawn) | -21.4% | 2.0% | i | -0.9% | 2.59µM* | ?
Cc1ccc(S(=O)(=O)N(CCO)Cc2cc3ccc(C)c(C)c3[nH]c2=O)cc1 | -5.0% | -19.7% | i | -19.1% | 16.4µM* | i
CN(C(=O)c1cccc(C(F)(F)F)c1)C1CCCc2ccccc21 (stereo not drawn) | -17.3% | -25.9% | i | -25.7% | i | i
Cc1cccc(C)c1NC(=S)NC(=O)CCc1ccccc1 | -11.9% | 11.2µM* | i | 10µM* | ? | i
O=S1(=O)C=C(Sc2nc3cc(Cl)ccc3o2)c2ccccc21 | ? | 5.17µM* | / | 5.17µM* | ? | ?
COc1ccccc1S(=O)(=O)Cc1ccc(C(=O)NC2CCCCC2)o1 | -13.4% | 3.4% | i | 9.9% | 14.6µM* | i
N#Cc1ccc(Oc2ccc(-c3nc4ccccc4nc3-c3ccccc3)cc2)cc1C#N | -4.7% | -10.5% | i | -9.4% | 20.6µM* | i
CC(C)(C)OC(=O)CNC(=O)c1nc[nH]c1C(=O)NCc1ccc(CNC(=O)OC(C)(C)C)cc1 | -17.5% | 1.1% | i | -6.4% | i | ?
COc1cccc(NC(=O)c2nc(S(C)(=O)=O)ncc2Cl)c1 | ? | 8.2µM* | ? | 5.17µM* | i | i
OC[C@@H]1CCC[C@@H](n2cnc3c(=S)nc[nH]c32)O1 | / | / | / | / | i | ?
O=c1c2ccccc2nc(COc2ccccc2)n1/N=C/c1c[nH]c2ccccc12 | -4.1% | 13.8% | ? | 15.8% | ? | i
COc1ccc(-c2csc(NC(=O)c3ccc(OCC(=O)N4CCOCC4)c(OC)c3)n2)cc1OC | 15.8µM* | -15.1% | ? | -8.8% | ? | ?
O=C(CSc1ccc(Cl)cc1)N1CCC(c2nc3ccccc3s2)CC1 | -11.5% | -6.8%[9.24 µM] | i | ? | 10.3µM* | ?
CC(=O)Oc1ccc(-c2ccc(C(=O)Nc3cccc(S(=O)(=O)N4CCOCC4)c3)cc2)cc1 | -35.1% | 10.3µM* | i | ? | ? | ?
O=C(c1noc2c1CCc1ccccc1-2)N1CCOCC1 | 41.3% | -19.6% | i | 2.3% | 16.4µM* | i
SMILES | ATXN2 expr inh | HT1080 IDH1KD tx | S2 tox | HT1080-NT tox | KB-V1 cytotox | KB-3-1 tox
COc1ccccc1C(=O)NCC1CCN(c2ccc(S(=O)(=O)N3CCOCC3)cc2)CC1 | -15.3% | -24.1% | i | -9.1% | 14.6µM* | i
CC(=O)c1ccc(S(=O)(=O)N2CCn3cccc3C2c2ccccc2F)cc1 (stereo not drawn) | 3.7% | / | i | / | i | i
CCC(=O)c1ccc(OCC(=O)N(CC)CC(=O)Nc2ccccc2OC)cc1 | -0.4% | 11.2% | i | -1.2% | 16.4µM* | i
CCCCN1CC(c2nc3ccccc3n2CCCCOc2cc(C)cc(C)c2)CC1=O (stereo not drawn) | ? | / | ? | / | i | i
CC(=O)c1cccc(NC(=O)Cn2c(C)c3cnn(-c4ccccc4)c(=O)c3c2C)c1 | -5.6% | / | i | / | i | i
CC(=O)Nc1ccc(C(=O)N2CCCCC2c2cc(C(=O)Nc3cccc4c3CCCC4)no2)cc1 (stereo not drawn) | ? | 5.8µM* | ? | 16.4µM* | ? | ?
CCOC(=O)N1CCN(C(=O)c2cccc(N3C(=O)NC4CC3(C)Oc3ccc(Cl)cc34)c2)CC1 (stereo not drawn) | -23.8% | 7.31µM* | i | 7.31µM* | i | ?
CN1CCN(S(=O)(=O)c2cccc(C(=O)N(C)Cc3cccs3)c2)CC1 | -10.1% | 2.5% | i | 1.4% | i | i
c1ccc(OCCOCCN2CCN(C(c3ccccc3)c3ccccc3)CC2)cc1 | -25.6% | -3.4% | i | -10.2% | ? | ?
CC(C)(C)n1nnnc1CN(Cc1ccc(F)cc1)Cc1ccco1 | -24.4% | -3.9% | i | -2.7% | 20.6µM* | ?
Cc1cccc(-n2c(Cc3ccccc3)nnc2SCc2ccc([N+](=O)[O-])cc2)c1 | -11.8% | -10.5% | i | -2.3% | 7.31µM* | ?
COc1ccc(NC(=O)CN2CCc3ccccc3C2)cc1S(=O)(=O)N1CCOCC1 | 13.8% | -8.4% | i | -12.8% | i | i
Cc1ccc(C(=O)Nc2nc(-c3ccccn3)cs2)o1 | / | ? | ? | -17.1% | i | ?
CN1CC=C2C(C#N)=C(N)C(C#N)(C#N)C(c3cccc(Cl)c3Cl)C2C1 (stereo not drawn) | 0.8% | -8.5% | i | -2.3% | 20.6µM* | i
Cc1cccc(NC(=O)C(NS(=O)(=O)c2ccc3c(c2)oc(=O)n3C)C(C)C)c1 (stereo not drawn) | 8.0% | / | ? | / | i | i
COc1ccc(NC(C)=O)cc1NC(=O)c1cccc(S(=O)(=O)N2CCN(Cc3ccccc3)CC2)c1 | 3.4% | 15.3% | i | -2.2% | 16.4µM* | i
COc1ccc(-c2coc3c(C(=O)NCCc4ccccc4)cccc23)c(C)c1 | ? | ? | ? | ? | ? | i
COc1cc(OC)c(/C=C/c2cc[n+](C)c3ccccc23)c(OC)c1 | / | / | / | / | i | ?
CCCCN(C=O)c1c(CC)nc2ccc(C(=O)N3CCN(C(=O)c4ccco4)CC3)cn12 | 11.5% | 0.1% | i | ? | i | i
